Assay results published in PubChem BioAssay AID1159580 (chemical genetic matrix, 2015).
Several values for one entry are separate records, joined by “and”; a condition that tells them apart may be missing. Equal values may be shown once. In all, about 5,500 compounds went through this assay and about 2,000 (36%) were called active. Not shown: some 18% with an inconclusive outcome. No stated cut-off is given here; in the data, active means normalized growth mostly below about 0.91 (no sharp cut-off); inconclusive means no clear call, values can overlap the other calls; inactive means mostly above about 0.92. The list shows a part of the results.

Assay: chemical genetic growth profiling, strain panel (AID 1159580);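 further: tested at 20 µM; growth read once vehicle control cultures reached saturation at 30 °C; 1 = growth at the plate median or of vehicle wells; lower values mean less growth of the strain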
Settings: S. cerevisiae deletion strains, growth OD

Measured: normalized growth

CC(=O)C1CC[C@H]2C3CC[C@H]4C[C@H](O)CC[C@]4(C)C3CC[C@]12C (some centres not stated)
active: locus YAL026C, strain drs2, hits give low values 0.849 | locus YDR137W, strain rgp1, hits give low values 0.763
inactive: locus YAL013W, strain DEP1, hits give low values 1 | locus YAL021C, strain ccr4, hits give low values 0.936 | locus YAL030W, strain snc1, hits give low values 0.999 | locus YBL061C, strain skt5, hits give low values 1.02 | locus YBR009C, strain hhf1, hits give low values 1.02 | locus YBR021W, strain FUR4, hits give low values 0.977 | locus YBR023C, strain chs3, hits give low values 0.998 | locus YBR171W, strain sec66, hits give low values 0.998 | locus YBR229C, strain ROT2, hits give low values 0.995 | locus YBR231C, strain swc5, hits give low values 1.01 | locus YBR279W, strain paf1, hits give low values 0.987 | locus YCL011C, strain gbp2, hits give low values 0.995 | locus YCL016C, strain dcc1, hits give low values 0.964 | locus YCL029C, strain bik1, hits give low values 0.998 | locus YCL069W, strain vba3, hits give low values 1 | locus YCR088W, strain abp1, hits give low values 1 | locus YDL005C, strain med2, hits give low values 0.997 | locus YDL035C, strain GPR1, hits give low values 0.999 | locus YDL040C, strain nat1, hits give low values 1.01 | locus YDL074C, strain BRE1, hits give low values 1.01 | locus YDL101C, strain DUN1, hits give low values 0.982 | locus YDL134C, strain PPH21, hits give low values 0.975 | locus YDL185W, strain tfp1, hits give low values 0.989 | locus YDL192W, strain arf1, hits give low values 1 | locus YDR001C, strain nth1, hits give low values 1.01 | locus YDR069C, strain doa4, hits give low values 1 | locus YDR101C, strain arx1, hits give low values 1.01 | locus YDR159W, strain sac3, hits give low values 1.03 | locus YDR162C, strain NBP2, hits give low values 0.993 | locus YDR195W, strain ref2 1.02 | locus YDR297W, strain sur2, hits give low values 1.02 | locus YDR318W, strain mcm21, hits give low values 0.995 | locus YDR334W, strain swr1, hits give low values 1.01 | locus YDR335W, strain msn5, hits give low values 0.984 | locus YDR388W, hits give low values 0.994 | locus YDR392W, strain spt3, hits give low values 0.837 | locus YDR502C, strain sam2, hits give low values 0.971 | locus YEL003W, strain gim4, hits give low values 1 | locus YEL037C, strain rad23, hits give low values 0.994 | locus YEL061C, strain CIN8 (second series), hits give low values 1 | locus YEL061C, strain CIN8, hits give low values 1.01 | locus YER015W, strain faa2, hits give low values 1 | locus YER016W, strain bim1, hits give low values 0.998 | locus YER110C, hits give low values 0.981 | locus YER111C, strain swi4, hits give low values 0.994 | locus YER155C, strain BEM2 (second series), hits give low values 1.02 | locus YER155C, strain BEM2, hits give low values 0.992 | locus YER167W, strain BCK2, hits give low values 0.993 | locus YFR010W, strain ubp6, hits give low values 0.999 | locus YGL078C, strain dbp3, hits give low values 0.963 | locus YGL086W, strain mad1, hits give low values 0.971 | locus YGL167C, strain pmr1, hits give low values 1.01 | locus YGL173C, strain kem1, hits give low values 0.99 | locus YGL227W, strain vid30, hits give low values 1.01 | locus YGL240W, strain doc1, hits give low values 1.01 | locus YGL248W, strain PDE1, hits give low values 0.987 | locus YGL253W, strain hxk2, hits give low values 0.983 | locus YGR078C, strain PAC10, hits give low values 0.969 | locus YGR135W, strain pre9, hits give low values 0.932 | locus YGR229C, strain SMI1, hits give low values 1.05 | locus YGR252W, strain gcn5, hits give low values 0.928 | locus YHR013C, strain ard1, hits give low values 0.996 | locus YHR027C, strain rpn1, hits give low values 0.999 | locus YHR030C, strain SLT2, hits give low values 0.992 and 0.994 | locus YHR079C, strain IRE1 (second series), hits give low values 1 | locus YHR079C, strain IRE1, hits give low values 1 | locus YHR094C, strain hxt1, hits give low values 0.992 | locus YHR129C, strain ARP1, hits give low values 1 | locus YHR142W, strain chs7, hits give low values 0.957 | locus YHR200W, strain rpn10, hits give low values 0.984 | locus YIL066C, strain RNR3, hits give low values 1.01 | locus YIL073C, strain SPO22, hits give low values 0.962 | locus YIL125W, strain kgd1, hits give low values 1 | locus YIR030C, strain dcg1, hits give low values 0.998 | locus YJL092W, strain hpr5, hits give low values 1 | locus YJL095W, strain BCK1 (second series), hits give low values 1.01 | locus YJL095W, strain BCK1, hits give low values 0.936 and 0.99 | locus YJL115W, strain asf1, hits give low values 1 | locus YJL129C, strain trk1, hits give low values 1.01 | locus YJL134W, strain LCB3, hits give low values 1 | locus YJL154C, strain vps35, hits give low values 1.01 | locus YJL164C, strain tpk1, hits give low values 0.999 | locus YJL166W, strain qcr8, hits give low values 1.01 | locus YJL168C, strain set2, hits give low values 1 | locus YJL187C, strain SWE1 (second series), hits give low values 0.962
